{"source": "PubChem BioAssay (NCI)", "note": "The panel holds about 83,000 compounds, 20% with a hit somewhere; the sample as a whole holds those more often.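 Method: cells in 96-well plates; compound added at one concentration; 48 h incubation; percent growth measured; values under 10 scored active.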 Unmarked numbers belong to inactive results. Active and inactive are the calls of the source.", "data": [{"system": "HOP-92 NSCLC", "assay": "NCI-60 one-dose screen, 48 h (100 = growth as untreated, 0 = no growth, -100 = all killed)", "conditions": "10 µM unless noted", "procedure": "Growth inhibition of the HOP-92 human Non-Small Cell Lung tumor cell line is measured as a screen for anti-cancer activity. Cells are grown in 96 well plates and exposed to the test compound for 48 hours. Compounds are tested at a single concentration, which is 10^-5 M for most compounds. The reported endpoint is percent growth (GI% or GIPRCNT), where numbers from 0 - 100% represent growth inhibition, and numbers from -100% - 0 represent cell death. For example, a value of 40 represents 60% growth inhibition. A value of 0 means no net growth occurred over the course of the experiment. A value of -40 indicates 40% of cells at the beginning of the experiment died by the end of the experiment. A value of -100 means all cells are dead at the end of the experiment.\nNCI-60 Human Tumor Cell Lines Screen was performed using the standard one-dose NCI protocol, which is described in more detail at https://dtp.cancer.gov/discovery_development/nci-60/default.htm.\nCompounds with GIPRCNT values below 10 were considered active. Activity score was based on GIPRCNT using the following formula: […]\nScore is 0 for GIPRCNT values of 100 or above, 50 for GIPRCNT values of 0, and 100 for GIPRCNT values of -100.", "values": [{"smiles": "COc1ccc2[nH]cc(-c3nc(-c4cn(C)c5ccncc45)cs3)c2c1", "growth": "98.2%"}, {"smiles": "O=C(N/N=C/c1ccc([N+](=O)[O-])cc1)c1ccc2nc(-c3ccc(Cl)cc3)[nH]c2c1", "growth": "59.7%"}, {"smiles": "CCCCCCCCNc1cc2c3c(c1)CCCN3CCC2", "growth": "-5.51% (active)"}, {"smiles": "CN(C)c1ccc(-c2cc(-c3ccc(Nc4nc(Nc5ccc(Cl)cc5)nc(Nc5ccc(Cl)cc5)n4)cc3)nc(N)c2C#N)cc1", "growth": "46.3%"}, {"smiles": "CN1CCCc2cc(/C=C3/SC(=S)N(CCc4ccc(O)cc4)C3=O)ccc21", "growth": "48.3%"}, {"smiles": "COc1ccc(Cl)cc1Nc1nc(C(F)(F)F)ccc1C(=O)N/N=C/c1ccccc1Cl", "growth": "-47.7% (active)"}, {"smiles": "COc1ccc2cc(-c3cnc4nonc4n3)ccc2c1", "growth": "80.8%"}, {"smiles": "O=C1/C(=C/c2ccccc2)CN(C(=O)c2cccnc2)C/C1=C\\c1ccccc1", "growth": "78.7%"}, {"smiles": "O=C(Nc1ccccc1)c1sc(-c2ccccc2)cc1O", "growth": "77%"}, {"smiles": "CCN(CC)CCCNCc1cc(-c2ccccc2)nc2cc(Cl)ccc12", "growth": "-20.9% (active)"}, {"smiles": "N#C/C(=C\\c1ccc(Cl)cc1Cl)C(=O)Nc1ncc(Cc2ccc(Cl)c(Cl)c2)s1", "growth": "70.7%"}, {"smiles": "O=c1nc(Nc2nc3ccccc3s2)[nH]c(=O)c2ccccc12", "growth": "83.4%"}, {"smiles": "COc1cccc(/C=C/C(=O)c2cc3c(N)c(C(=O)Nc4cccc(Cl)c4C)sc3nc2C)c1", "growth": "20.3%"}, {"smiles": "COC(=O)C1=C(C)NC(C)=C(C(=O)OCC(C)C)C1c1ccccc1[N+](=O)[O-]", "note": "(stereo not given)", "growth": "47.3%"}, {"smiles": "N#C/C(=C\\c1ccc(Br)cc1)c1cc2ccccc2[nH]1", "growth": "70.4%"}, {"smiles": "Cn1cc(-c2ccc3cc(-c4ccc(CC(=O)Nc5cc(C(C)(C)C)on5)cc4)cnc3c2)cn1", "growth": "50.9%"}, {"smiles": "CCOC(=O)c1c(NC(=O)c2ccc(OC)cc2)sc2c(CN(C)C)c(O)ccc12", "growth": "25.3%"}, {"smiles": "C=CC(=O)N1CCN(c2ccc3cccc(NC(=O)c4cnc(C)cn4)c3n2)CC1", "growth": "42.7%"}, {"smiles": "O=C(CSc1nc2ccc([N+](=O)[O-])cc2[nH]1)Nc1ccc(Br)cc1", "growth": "-8.92% (active)"}, {"smiles": "CCOC(=O)c1c(NC(=O)c2ccc(C(C)(C)C)cc2)sc2cc(O)ccc12", "growth": "96.8%"}, {"smiles": "Cc1[nH]c(/C=C/C(=O)c2ccc(C(F)(F)F)c(F)c2)c(C)c1C(=O)NCC(C)C", "growth": "108%"}, {"smiles": "CCCCCCC(=O)Nc1ncc(Cc2ccc(C)cc2)s1", "growth": "60.4%"}, {"smiles": "CCCCSCC(=O)c1ccccc1", "growth": "94.5%"}, {"smiles": "CCN1C(=O)N(CC)C2C1NN=C1SCC(=O)N12", "note": "(stereo not given)", "growth": "114%"}, {"smiles": "CN1CCN(c2ccc3c(c2)nc(NNC(=O)c2cnccn2)c2cccn23)CC1", "growth": "65.5%"}, {"smiles": "COc1ccc(C2=C/C(=C\\c3ccc(Cl)cc3)C(=O)N2/N=C/c2ccc(Cl)cc2)cc1", "growth": "72.8%"}, {"smiles": "O=C(CSc1nnc2sc(Nc3cccc(Cl)c3)nn12)c1ccc(F)cc1", "growth": "74.5%"}, {"smiles": "N=C(N)c1ccc(-c2ccc(-c3ccc(Cl)cc3Cl)s2)cc1F", "growth": "43%"}, {"smiles": "O=C(N/N=C/c1ccc(Cl)cc1Cl)c1ccc2nc(-c3ccc(Cl)cc3)[nH]c2c1", "growth": "28.1%"}, {"smiles": "CCCCNC1=C(OCC)C(=O)c2ccccc2C1=O", "growth": "74.5%"}, {"smiles": "CCCCn1sc(=O)n(Cc2ccc(CNC(=O)OCc3ccc4c(Cl)cc(Cl)c(O)c4n3)cc2)c1=O", "growth": "74.5%"}, {"smiles": "Cc1ccc(-c2csc(NC(=O)N3CCN(c4cc5c(cc4F)c(=O)c(C(=O)O)cn5C4CC4)CC3)n2)cc1", "growth": "-12.6% (active)"}, {"smiles": "COc1ccc(C2C3=C(COC3=O)N(CCO)c3cc4c(cc32)OCCO4)cc1OC", "note": "(stereo not given)", "growth": "40.8%"}, {"smiles": "COc1cc2c(c(OC)c1OC)C(=O)N[C@@H]1[C@@H](O)[C@@H](O)[C@H](O)C[C@@H]21", "growth": "91.4%"}, {"smiles": "Cc1ccc(C)c(-n2c(-c3ccc(Br)cc3)csc2=NC(=O)c2ccccc2F)c1", "growth": "67.6%"}, {"smiles": "Cc1c2cnccc2c(C)c2c1c1cc(C3OCCCO3)ccc1n2C", "growth": "-10.5% (active)"}, {"smiles": "CCN(C(=O)N1CCN(c2cc3c(cc2F)c(=O)c(C(=O)O)cn3C2CC2)CC1)c1nc(-c2ccc(C)cc2)cs1", "growth": "-12% (active)"}, {"smiles": "Cc1nc2ccccc2c(/C=C/c2ccc(C(F)(F)F)cc2)c1C(=O)/C=C/c1ccccc1", "growth": "16.5%"}, {"smiles": "C=CCCC(=O)N1C=CC(=O)[C@H](O)[C@@H]1/C=C/c1ccccc1", "growth": "70.6% [100 µM]"}, {"smiles": "N#CC(C#N)N=Nc1ccc(Cl)cc1Cl", "growth": "-26.5% (active)"}]}]}
